This is a sample that favours compounds with a hit; in the whole collection about 2.6% have one here.
Cruzain Triton: inhibitors of Trypanosoma cruzi cruzain with detergent; P25779; purified cruzain, Z-FR-AMC fluorescence, 0.01% Triton; Potency, µM, for inactives: max response, negative = inhibition, usual class: inhibitors; 200,000 tested, 0.43% active; AID 1478;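 also: plate controls were neutral wells for no effect and buffer without enzyme for full effect; nearly all actives have a fitted effect of over 40% in size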
Target sequence (P25779 123-467 limits assumed): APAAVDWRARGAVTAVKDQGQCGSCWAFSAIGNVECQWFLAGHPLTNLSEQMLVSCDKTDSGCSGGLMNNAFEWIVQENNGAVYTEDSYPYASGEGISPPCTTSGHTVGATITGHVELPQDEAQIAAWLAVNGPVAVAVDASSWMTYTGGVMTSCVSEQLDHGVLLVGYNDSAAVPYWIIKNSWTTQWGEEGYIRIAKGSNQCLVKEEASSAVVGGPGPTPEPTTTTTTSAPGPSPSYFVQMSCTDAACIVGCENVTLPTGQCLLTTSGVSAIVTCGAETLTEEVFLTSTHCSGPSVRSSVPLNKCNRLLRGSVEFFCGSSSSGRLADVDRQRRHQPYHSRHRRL
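Detergent-containing arm of a paired screen for aggregation-based inhibition: 0.01% Triton X-100 present. Cruzain at 1.5 nM cleaved 2 uM Z-FR-AMC at pH 5.5 with 5 mM DTT; AMC fluorescence gain over 60 s measured activity.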
Cruzain noTriton: inhibitors of Trypanosoma cruzi cruzain without detergent; purified cruzain, Z-FR-AMC fluorescence, no detergent; 200,000 tested, 2.3% active; Potency, µM, without a hit: max response, negative = inhibition, usual class: inhibitors;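 also: plate controls were enzyme without inhibitor for no effect and buffer without enzyme for full effect; nearly all actives have a fitted effect of over 40% in size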
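Detergent-free condition (0.00005% Triton X-100) in acetate buffer pH 5.5 with DTT. 1.5 nM enzyme and compound were pre-mixed 15 min, then 2 uM Z-FR-AMC substrate added; reaction progress from fluorescence change between first and third reads (60 s).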
Starred values were filed as active, the others as inactive; u = inconclusive. Calls follow the shape of the dose curve; as a rule, active = well fitted curve in the direction sought with a large enough effect; inconclusive = small, poorly fitted or top-dose-only effect, or another doubt; inactive = no such curve, though single readings can be large; an effect the other way counts as inactive or inconclusive. Potency is read from the fitted curve at half-maximal effect.

SMILES	Cruzain Triton	Cruzain noTriton
CCOc1cccc2cc(C(=O)N3CCc4ccccc43)c(=O)oc12	3%	16µM*
O=C(COc1ccc2c(C(F)(F)F)cc(=O)oc2c1)NCc1cccs1	-1%	-15%
COc1cccc(CNC(=O)CCn2c(=O)c3cccn3c3ccc(F)cc32)c1OC	-2%	2%
O=C(CNC(=O)c1ccccc1)OC(C(=O)c1ccccc1)c1ccccc1 (stereo not drawn)	6.3µM*	4µM*
COc1ccc(CC(=O)N2CCc3cc(OC)c(OC)cc3C2COc2cc(C)cc(C)c2)cc1OC (stereo not drawn)	-1%	u
Cc1cccc(C(=O)N2c3ccccc3C(=O)OC2c2ccc3c(c2)OCO3)c1 (stereo not drawn)	0%	u
Cn1cccc1CC(=O)NNC(=S)Nc1ccc(Cl)cc1Cl	1%	3%
CCCc1ccc(OCc2ccc(C(=O)Nc3ccccc3C(=O)OC)o2)cc1	-5%	u
CC1=C(C(=O)Nc2ccc(Cl)cc2)C(c2cccs2)n2nc(SCc3cccc(Cl)c3)nc2N1 (stereo not drawn)	-1%	3.2µM*
Cc1cc(C)c(NC(=O)c2c(C)oc3c2C2=NCCN2C=N3)c(C)c1	0%	-2%
O=C(Nc1ccc(CN2CCOCC2)cc1)c1ccc(-c2cc(Cl)ccc2Cl)o1	-19%	25µM*
COC(=O)Cn1c(=NC(=O)c2ccc([N+](=O)[O-])s2)sc2cc(Br)ccc21	-4%	10µM*
CC(C)C(=O)NNC(=O)CSc1nc(C2CCCCC2)nc2ccccc12	2%	-8%
O=C(CSc1nnc(-c2ccc(Cl)cc2)o1)N1CCN(c2ccccc2)CC1	-7%	16µM*
Cc1cccc(OCC(=O)Nc2nc3ccc([N+](=O)[O-])cc3s2)c1	-1%	u
CCOC(=O)c1ccc(NC(=O)Nc2ccn(C)n2)cc1	4%	3%
CC(C)COc1ccc(C(=O)N2CCCCC2CCN2CCCCC2)cc1 (stereo not drawn)	1%	-13%
O=C(/C(=C(\[O-])c1ccccc1)[n+]1ccc2ccccc2c1)c1ccc(Cl)cc1	0%	25µM*
CCCc1ccc(-c2cc(C(=O)Nc3ccc([N+](=O)[O-])cn3)c3ccccc3n2)cc1	-4%	25µM*
COc1ccccc1NC(=S)NC(=O)/C=C/c1ccco1	-21%	-29%
Cc1sc2nc(C3CC3)nc(N3CCN(S(=O)(=O)c4ccc(F)cc4)CC3)c2c1C	-2%	16µM*
CC(C)c1ccc(NC(=O)Nc2cc3sccc3n2C)cc1	-9%	7.9µM*
COc1ccc(C)cc1NC(=O)C(OC(=O)CNC(=O)c1cc(C)cc(C)c1)c1ccccc1 (stereo not drawn)	8.9µM*	20µM*
Cc1ccc(-n2nnnc2SCC(=O)Nc2ccc3c(c2)OCCO3)cc1C	-5%	-5%
CC(=O)c1ccc(NC(=O)CN2C(=O)c3cccnc3Sc3ccccc32)cc1	-8%	-7%
SMILES	Cruzain Triton	Cruzain noTriton
COc1cc2c(cc1NC(=O)/C=C/c1ccccc1)oc1ccccc12	0%	u
O=C(c1cc2sccc2n1Cc1ccc(F)cc1)N1CCN(c2nc3ccccc3s2)CC1	-2%	13µM*
CCOC(=O)c1ccc(NC(=O)c2ccc3c(c2)NC(=O)c2ccccc2S3)cc1	-1%	6%
Cc1ccc(-n2cccc2/C=C2/NC(=O)N(CC(=O)Nc3cccc(C)c3)C2=O)cc1	-4%	5µM*
Cc1ccccc1CN1C(=O)c2ccccc2S(=O)c2ccc(C(=O)NCc3ccccc3)cc21 (stereo not drawn)	1%	u
CCOC(=O)c1c(-c2ccccc2)oc2ccc(N(C(C)=O)S(=O)(=O)c3cc(C)ccc3C)cc12	-3%	-10%
O=C(O)COCC(=O)Nc1ccc2c(c1)CCC2	3%	-11%
CCN(c1ccccc1)S(=O)(=O)c1ccc(Cl)c(NC(=O)COC(=O)c2cccc(OC)c2O)c1	-4%	u
Cc1ccc(C2CC(=O)N(Cc3ccc(F)cc3)c3c2c(C)nn3-c2nc(C)cc(C)n2)cc1 (stereo not drawn)	-5%	u
Cc1nnc(NC(=O)CSc2ncnc3scc(-c4ccccc4)c23)s1	1%	-26%
COc1cccc(-n2c(SCc3ccc(F)cc3)nc3c([nH]c4ccccc43)c2=O)c1	-1%	10µM*
Oc1c(C(c2ccccc2Cl)N2CCN(Cc3ccccc3)CC2)sc2nc(-c3ccco3)nn12 (stereo not drawn)	-7%	u
COC(CNC(=O)c1ccc2nc(-c3cccs3)c(-c3cccs3)nc2c1)OC	-12%	29%
Nc1ccc(-c2nc3ccc(C(=O)O)cc3s2)cc1	25µM*	u
COc1ccc(S(=O)(=O)c2cnc(SCC(=O)Nc3cc(F)ccc3C)[nH]c2=O)cc1Cl	-23%	30%
CCOC(=O)c1c(S(=O)(=O)N2CCC(C(=O)N3CCN(c4cccc(C)c4C)CC3)CC2)c(C)n(C)c1C	-5%	u
Cc1ccc(Cc2cnc(N3C(=N)SC(c4ccccc4)C3=O)s2)cc1 (stereo not drawn)	0%	u
C=CCn1c(=N)c(C(=O)NCCCOC)cc2c(=O)n3ccccc3nc21	32µM*	25µM*
Cc1ccc(SCC(=O)Nc2cccc(-c3nc4cc(Cl)ccc4o3)c2C)cc1	-2%	-3%
CCCC1O[C@@H]2C[C@H]3[C@@H]4CCC5=CC(=O)C=C[C@]5(C)C4[C@@H](O)C[C@]3(C)[C@]2(C(=O)CO)O1 (stereo partly drawn)	-14%	13%
Cn1c(=O)n(C)c2cc(N3CCOCC3)c(NC(=O)c3ccc(C(C)(C)C)cc3)cc21	0%	-7%
CCn1ccc2cc(S(=O)(=O)N3CCCN(C(=O)Nc4ccccc4F)CC3)ccc21	-2%	9%
O=C(CSc1nc2ccccc2[nH]1)Nc1ccccc1F	-9%	-27%
CC(=O)[C@]1(O)CC[C@@H]2[C@H]3C[C@@H](C)C4=CC(=O)CC[C@@]4(C)C3[C@@H](O)C[C@]21C (stereo partly drawn)	-2%	-4%
COc1ccc(N(C)S(=O)(=O)c2cccc(C(=O)OC(C(=O)Nc3cc(C)cc(C)c3)c3ccccc3)c2)cc1 (stereo not drawn)	3%	10µM*
SMILES	Cruzain Triton	Cruzain noTriton
CCOC(=O)c1[nH]c2c(c1Cc1ccccc1OC)C(=O)CC(c1ccc(OC)cc1)C2 (stereo not drawn)	-3%	-3%
COc1cccc(-c2cn3c(n2)sc2cc(C(=O)NCc4ccccc4F)ccc23)c1	-3%	17%
COc1ccc(C(=O)Nc2nnc(S(=O)(=O)N3CCN(c4ccc(F)cc4)CC3)s2)cc1	0%	-25%
Cc1ccc(Nc2sc(C(=O)c3ccccc3)c(N)c2C(=O)Nc2ccc(Cl)cc2)cc1	-3%	u
CC(C)[N+](=O)[O-]	1%	-2%
CC(=O)c1cccc(NC(c2ccc(F)cc2)c2nnc(-c3ccccc3)o2)c1 (stereo not drawn)	-7%	-2%
Cc1oc(-c2ccc(C(=O)Nc3cc(F)ccc3F)cc2)nc1COc1ccccc1	-1%	10%
Cc1ccc2nc(SCC(=O)Nc3ccc(F)c([N+](=O)[O-])c3)[nH]c2c1	14µM*	u
N#Cc1cccc(NC(=O)CSc2ccc3c4c(cccc24)C(=O)c2ccccc2-3)c1	2%	10µM*
Cc1cc(NC(=O)COC(=O)c2oc3c(ccc4ccccc43)c2C)no1	1%	20µM*
CC(=O)Nc1ccc(-c2c(C)cc3oc(=O)cc(-c4ccccc4)c3c2C)cc1	-1%	-22%

Bioassay records (PubChem BioAssay)
